Assay results reported in the supplement of paper PMC12645437, “Orthogonal IMiD-Degron Pairs Induce Selective Protein Degradation in Cells” (ACS Chemical Biology, 2025).
Over roughly 8,300 sequences, “log2 fold change of degron read counts, EGFP-low vs EGFP+ sorted cells (limma voom), compound-induced degradation” has its median near -1.1; the highest 2% begin near 3.2. The sample holds the highest values, similar sequences and a random draw of the others, so the mix is not that of the screen.

T1: CRBN, Q96SW2
T1 chain: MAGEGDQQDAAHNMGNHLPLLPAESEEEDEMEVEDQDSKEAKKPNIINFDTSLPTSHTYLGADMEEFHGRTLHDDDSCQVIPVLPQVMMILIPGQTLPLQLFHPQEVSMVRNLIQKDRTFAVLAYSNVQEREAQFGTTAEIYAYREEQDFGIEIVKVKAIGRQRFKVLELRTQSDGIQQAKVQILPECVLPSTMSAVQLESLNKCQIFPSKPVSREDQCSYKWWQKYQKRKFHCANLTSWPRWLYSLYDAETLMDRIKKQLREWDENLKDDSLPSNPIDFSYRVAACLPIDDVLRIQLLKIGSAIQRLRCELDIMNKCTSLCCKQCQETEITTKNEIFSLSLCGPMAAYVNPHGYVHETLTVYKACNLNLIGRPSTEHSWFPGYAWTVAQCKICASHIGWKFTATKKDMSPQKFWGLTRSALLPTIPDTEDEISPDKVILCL


Target: T1, CRBN, Q96SW2
Assay: log2 fold change of degron read counts, EGFP-low vs EGFP+ sorted cells (limma voom), compound-induced degradation; higher = more compound-induced degradation of the degron-EGFP fusion; degrons are variants of IKZF1/3 zinc finger 2; compound dose not given here
Details: Jurkat, 18 h
[1] = compound: compound 19 (5-tert-butyl-thalidomide)
[2] = compound: compound 22 (5-morpholino-thalidomide)
[3] = compound: compound 33 (diphenyl IMiD analogue)
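Also: pooled lentiviral library of zinc finger degron-EGFP fusions in mCherry-positive Jurkat cells, FACS-sorted after compound exposure, with degron abundance counted by next-generation sequencing.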

Sequence | log2 fold change of degron read counts [1] | log2 fold change of degron read counts [2] | log2 fold change of degron read counts [3] | log2 fold change of degron read counts (compound: thalidomide)
LACNQCGFRCTQKGNLLRHIKL [46L_47A_49N_50Q_52G_53F_54R_55C_67L_, Q9UKT9] | -0.828 | -1.5 | -1.86 | -1.22
FSCPICGRLFTQKGNLLRHIKL [46F_47S_49P_50I_52G_53R_54L_55F_67L_, Q9UKT9] | -0.866 | -1.05 | 1.44 | -0.361
FVCPQCGALFTQKGNLLRHIKL [46F_47V_49P_50Q_52G_53A_54L_55F_67L_, Q9UKT9] | -2.37 | -1.48 | -0.389 | -0.926
FGCEICGAWFTQKGNLLRHIKL [46F_47G_49E_50I_52G_53A_54W_55F_67L_, Q9UKT9] | -0.259 | -1.17 | 0.513 | -0.936
FLCPQCGAQFTQKGNLLRHIKL [46F_47L_49P_50Q_52G_53A_54Q_55F_67L_, Q9UKT9] | -2.2 | -2.3 | 0.482 | -0.585
FDCNICGAIFTQKGNLLRHIKL [46F_47D_49N_50I_52G_53A_54I_55F_67L_, Q9UKT9] | -1.43 | -1.22 | -0.173 | 0.319
FYCEICGHSFTQKGNLLRHIKL [46F_47Y_49E_50I_52G_53H_54S_55F_67L_, Q9UKT9] | -2.01 | -3.04 | -1.92 | -2.8
FVCNQCGAGFTQKGNLLRHIKL [46F_47V_49N_50Q_52G_53A_54G_55F_67L_, Q9UKT9] | -2.26 | -1.63 | -0.863 | -1.05
FFCEICGHVFTQKGNLLRHIKL [46F_47F_49E_50I_52G_53H_54V_55F_67L_, Q9UKT9] | -1.37 | -1.97 | -2.03 | -1.87
LCCEICGFHCTQKGNLLRHIKL [46L_47C_49E_50I_52G_53F_54H_55C_67L_, Q9UKT9] | 0.332 | -0.174 | 1.51 | 0.845
LACEICGFHCTQKGNLLRHIKL [46L_47A_49E_50I_52G_53F_54H_55C_67L_, Q9UKT9] | 1.51 | 0.415 | 0.86 | -0.0575
LSCEICGFHCTQKGNLLRHIKL [46L_47S_49E_50I_52G_53F_54H_55C_67L_, Q9UKT9] | 0.928 | 0.357 | 0.553 | 0.222
LWCEICGFHCTQKGNLLRHIKL [46L_47W_49E_50I_52G_53F_54H_55C_67L_, Q9UKT9] | 2.73 | 3.48 | 2.33 | 1.12
LICEICGFHCTQKGNLLRHIKL [46L_47I_49E_50I_52G_53F_54H_55C_67L_, Q9UKT9] | -0.287 | 0.622 | 1.12 | 1.6
LYCEICGFHCTQKGNLLRHIKL [46L_47Y_49E_50I_52G_53F_54H_55C_67L_, Q9UKT9] | 3.13 | 3.42 | 2.8 | 1.66
FHCNQCGARFTQKGNLLRHIKL [46F_47H_49N_50Q_52G_53A_54R_55F_67L_, Q9UKT9] | -1.49 | -1.78 | -1.81 | -2.18
FVCNQCGHTFTQKGNLLRHIKL [46F_47V_49N_50Q_52G_53H_54T_55F_67L_, Q9UKT9] | -3.49 | -3.28 | -3.04 | -3.41
LECPICGFDCTQKGNLLRHIKL [46L_47E_49P_50I_52G_53F_54D_55C_67L_, Q9UKT9] | -2.52 | -2.45 | -1.18 | -0.86
